Hits are enriched below; roughly 3.1% of the tested compounds scored in any of these assays.
Vif-APOBEC3F blk – inhibitors of Vif-A3F interaction | Potency, µM (top dose mostly 46.1 µM), for the others: top-dose activity, negative = active | 390,000 compounds, 0.2% hits | HeLa A3F-eYFP + Vif (tagged APOBEC3F with the HIV-1 protein that degrades it), YFP fluorescence increase; also: potency is read from the fitted curve at half-maximal effect; % of control where 0% means no effect; nearly all actives have a fitted effect of over 65% in size
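HeLa cells stably expressing A3F-eYFP plus Vif, plated and incubated overnight at 37 deg C, then exposed to compounds overnight at 37 deg C. Blocked degradation read as raised yellow fluorescence (Ex 488/Em 500-530).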
Vif-APOBEC3G blk – Vif-A3G binding inhibition; Q9HC16; 410,000 compounds, 0.076% hits; HeLa A3G-eYFP + Vif (tagged APOBEC3G with the HIV-1 protein that degrades it), YFP fluorescence, overnight; Potency, µM (top dose mostly 46.1 µM), without a hit: top-dose activity, negative = active, actives largely listed as inhibitors; also: potency is read from the fitted curve at half-maximal effect; % is scaled to controls: 0 for no effect and ±100 for the full control effect; nearly all actives have a fitted effect of over 60% in size
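HeLa cells stably expressing Vif and C-terminally eYFP-tagged A3G, seeded overnight at 37 deg C, then exposed to compound by pintool overnight at 37 deg C. Rise in yellow fluorescence (Ex 488/Em 500-530, Acumen) marks blocked Vif-driven A3G degradation.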
PLK1 PBD inh – inhibitors of human PLK1 polo-box domain binding; P53350; AID 720504; Potency, µM, for the others: max response, negative = inhibition, hits mostly inhibitors; Plk1 PBD binding of FITC phosphopeptide, fluorescence polarization; 360,000 compounds, 2.8% hits; also: potency is read from the fitted curve at half-maximal effect; series mostly up to about 57 µM; % is scaled to controls: 0 for no effect and ±100 for the full control effect; nearly all actives have a fitted effect of over 65% in size
VDR inh – blocks the human vitamin D receptor; P11473; VDR-SRC2-3 peptide fluorescence polarization, 2 h; Potency, µM, inactives show max response, negative = inhibition, hits mostly inhibitors; 400,000 compounds, 0.93% hits; AID 504847; also: potency is read from the fitted curve at half-maximal effect; % is scaled to controls: 0 for no effect and ±100 for the full control effect
Target sequence (P11473 whole entry, looked up): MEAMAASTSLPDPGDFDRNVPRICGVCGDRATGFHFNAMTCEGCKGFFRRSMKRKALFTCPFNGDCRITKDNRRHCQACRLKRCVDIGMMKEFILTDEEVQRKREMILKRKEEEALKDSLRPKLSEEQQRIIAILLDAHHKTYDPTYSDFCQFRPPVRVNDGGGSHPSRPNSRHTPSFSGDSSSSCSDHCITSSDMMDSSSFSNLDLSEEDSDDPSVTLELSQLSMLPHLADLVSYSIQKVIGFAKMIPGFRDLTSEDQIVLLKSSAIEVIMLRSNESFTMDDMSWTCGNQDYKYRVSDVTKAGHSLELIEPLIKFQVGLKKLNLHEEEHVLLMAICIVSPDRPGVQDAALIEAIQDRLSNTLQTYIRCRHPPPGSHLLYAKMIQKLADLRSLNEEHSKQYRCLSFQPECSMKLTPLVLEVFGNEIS
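VDR–SRC2-3 interaction, FP format. Cmpds 23 nl via pintool, brief spin, 2 h ambient incubation.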
TSHR antag – human thyrotropin receptor antagonism; P16473; TSHR-expressing cells, TSH-stimulated cAMP HTRF, 2 h; active compounds read low; activity change, negative = inhibition, % at 11.5 µM; 330,000 compounds, 0.2% hits;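 active = activity change below a set negative limit, meaning inhibition stronger than a set level, cut at about -70% in these data; inconclusive = activity change between two set negative limits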; also: % is scaled to controls: 0 for no effect and ±100 for the full control effect
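Cell-based HTRF cAMP assay; TSHR cells + compound, TSH EC80 (4nM final), 2 h, 37 deg C. Lysis with anti-cAMP cryptate and cAMP-d2, 30 min RT, read 665/620 nm.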
USP1 UbRho – blocks human USP1/UAF1 cleavage of Ub-Rhodamine. shares compounds with VDR inh. Ub-Rhodamine cleavage, fluorescence kinetic read. Potency, µM (series often up to 56.8 µM), for inactives: at the top dose activity change, negative = inhibition, actives largely listed as inhibitors. 50 compounds, 50% hits. AID 540327
VDR inh confirm – confirmation of human vitamin D receptor inhibitors; shares compounds with VDR inh; VDR-coactivator inhibition assay, qHTS confirmation; Potency, µM, usual class: inhibitors; 840 compounds, 89% hits; AID 602199; also: potency is read from the fitted curve at half-maximal effect
VDR FP – blocks human VDR-coactivator binding in fluorescein assay. shares compounds with VDR inh. VDR-coactivator binding, fluorescein fluorescence polarization. Potency, µM (top dose mostly 57.1 µM), inactives show top-dose activity change, negative = inhibition, usual class: inhibitors. 840 compounds, 48% hits. AID 602200; also: potency is read from the fitted curve at half-maximal effect
VDR bla – VDR (human) inhibition, cell-based beta-lactamase validation; shares compounds with VDR inh; 840 compounds, 23% hits; Potency, µM (top dose mostly 46.1 µM), for the others: top-dose activity change, negative = inhibition, usual class: inhibitors; VDR beta-lactamase reporter cells, FRET ratio; cells co-treated with VDR agonist LG190178; AID 602202; also: potency is read from the fitted curve at half-maximal effect; % is scaled to controls: 0 for no effect and ±100 for the full control effect
VDR cytotox – cytotoxic in counter-screen for VDR inhibitors | shares compounds with VDR inh | cytotoxicity counter-screen, cell viability, qHTS | Potency, µM (titrated, usually from 48.3 µM), without a hit: at the highest dose activity change, negative = cytotoxicity, most hits filed as cytotoxic | 840 compounds, 18% hits;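 also: potency is read from the fitted curve at half-maximal effect; plate controls were DMSO for no effect and high-concentration cycloheximide for full effect; nearly all actives have a fitted effect of over 75% in size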
Active calls of the source: *; ! = not active in a repeat. Unless noted, calls follow the shape of the dose curve; as a rule, active = well fitted curve in the direction sought with a large enough effect; inconclusive = small, poorly fitted or top-dose-only effect, or another doubt; inactive = no such curve, though single readings can be large; an effect the other way counts as inactive or inconclusive.

Screening COc1ccccc1NS(=O)(=O)c1cc(NC(=O)c2cccs2)ccc1N1CCCC1 returned Vif-APOBEC3F blk -15%, Vif-APOBEC3G blk -1%, PLK1 PBD inh 5.3µM*, VDR inh 22µM*, TSHR antag -3, VDR inh confirm 6*, VDR FP inconclusive, VDR bla 10% and VDR cytotox 0%.
For O=C1NN(c2ccccc2)C(=O)/C1=C\c1cccc(OC(=O)c2cccs2)c1 the results were Vif-APOBEC3F blk -17%, Vif-APOBEC3G blk -12%, PLK1 PBD inh 1.5µM*, VDR inh 50µM*, TSHR antag -4, VDR inh confirm 8.4*, VDR FP inconclusive, VDR bla inconclusive and VDR cytotox inconclusive.
Screening O=C1NC(=O)/C(=C/c2ccc(-c3ccc(F)cc3O)o2)S1 returned VDR inh 13µM*, TSHR antag -14 and USP1 UbRho 53µM*.
For O=C(NC1CCCC1)c1ccc2nc(-c3ccco3)c(-c3ccco3)nc2c1 the results were Vif-APOBEC3F blk 2%, Vif-APOBEC3G blk -7%, PLK1 PBD inh 8.4µM*, VDR inh inconclusive, TSHR antag -12, VDR inh confirm 10*, VDR FP 3.2µM*, VDR bla -1% and VDR cytotox 12%.
For CCCCCC1C(=O)N2C=C(c3ccccc3)c3ccccc3N2C1=O (stereo not given) the results were Vif-APOBEC3F blk 19%, Vif-APOBEC3G blk -3%, PLK1 PBD inh inconclusive, VDR inh 22µM*, VDR inh confirm 4.7*, VDR FP 4µM*, VDR bla 26% and VDR cytotox 3%.
For Nc1nc2c(c(=O)[nH]1)N=C(CNc1ccc(C(=O)NC(CCC(=O)O)C(=O)O)cc1)CN2 (stereo not given) the results were VDR inh -15%.
Screening O=C(NC(=S)N1CCCC1)c1ccc(Cl)cc1 returned Vif-APOBEC3F blk 1%, Vif-APOBEC3G blk 4%, PLK1 PBD inh 2%, VDR inh 6% and TSHR antag -1.
`O=c1cc(-c2ccccc2)oc2c(O)c(O)ccc12` gave VDR inh 13µM*, VDR inh confirm 20*, VDR FP 25µM*, VDR bla 23µM* and VDR cytotox inconclusive.
For N[C@@H](Cc1cc(-c2ccc(Cl)cc2Cl)cc(CP(=O)(O)O)c1O)C(=O)O the results were VDR inh 45µM* and USP1 UbRho 42µM*.
Screening CC(=O)NNC(=O)CC(=O)Nc1nc(C23CC4CC(CC(C4)C2)C3)cs1 returned Vif-APOBEC3F blk 2%, Vif-APOBEC3G blk -2%, PLK1 PBD inh -11%, VDR inh inconclusive and TSHR antag -4.
`O=C(O)c1c2ccccc2cc2ccccc12` gave VDR inh -11%.
`Cc1nc2sccn2c(=O)c1CCN1CCC(=C(c2ccc(F)cc2)c2ccc(F)cc2)CC1` gave Vif-APOBEC3F blk -1%, Vif-APOBEC3G blk -2%, PLK1 PBD inh -6%, VDR inh 79µM*!, TSHR antag -19 and USP1 UbRho inconclusive.
O=c1[nH]c(/C=C/c2ccccc2Cl)c([N+](=O)[O-])c(=O)[nH]1 was read as Vif-APOBEC3F blk 2%, Vif-APOBEC3G blk 1%, PLK1 PBD inh -29%, VDR inh 35µM*, TSHR antag -12, VDR inh confirm 19*, VDR FP 11µM*, VDR bla 17% and VDR cytotox 26%.
`COc1ccc(NC(=O)C2CCCN(S(=O)(=O)c3ccc(F)cc3)C2)cc1` (stereo not given) gave Vif-APOBEC3F blk -1%, Vif-APOBEC3G blk 3% and VDR inh -5%.
Screening Cn1c(=O)c(C(=O)CCl)c(N)n(Cc2ccccc2)c1=O returned Vif-APOBEC3F blk 3%, Vif-APOBEC3G blk -12%, PLK1 PBD inh -25%, VDR inh -10% and TSHR antag -4.
For Cc1cc(C)c2c(n1)sc1c(=O)n(-c3ccccc3C(F)(F)F)nnc12 the results were Vif-APOBEC3F blk 8%, Vif-APOBEC3G blk 1% and VDR inh -17%.
For COc1ccc(NC(=O)/C(Cl)=C(/Cl)S(=O)Cc2ccc(Cl)cc2)cn1 (stereo not given) the results were Vif-APOBEC3F blk 7%, Vif-APOBEC3G blk inconclusive, PLK1 PBD inh 1.3µM*, VDR inh 11µM*, TSHR antag inconclusive, VDR inh confirm 4.2*, VDR FP 2.8µM*, VDR bla 1.8µM* and VDR cytotox 11µM*.
COC(=O)c1ccccc1NC(=O)CSc1nc2sc3c(c2c(=O)[nH]1)CCCC3 was read as Vif-APOBEC3F blk -4%, Vif-APOBEC3G blk -5%, VDR inh 14µM*, VDR inh confirm inconclusive, VDR FP 4µM*, VDR bla 3% and VDR cytotox 4%.
Screening O=C(Nc1ccccc1Sc1ccccc1)c1cnn2c1NC(=C1CC1)C=C2C(F)F returned Vif-APOBEC3G blk 1% and VDR inh -11%.
Screening N#Cc1c(/N=C/c2ccc(-c3ccc(C(=O)O)c(Cl)c3)o2)sc2c1CCCC2 returned Vif-APOBEC3F blk 1%, Vif-APOBEC3G blk -5%, PLK1 PBD inh inconclusive, VDR inh -21% and TSHR antag -10.
For Cc1ccc(C(=O)c2cn(CC(=O)NCc3ccccc3)c3nc(C)ccc3c2=O)cc1 the results were Vif-APOBEC3F blk -30%, Vif-APOBEC3G blk 0% and VDR inh 5%.
Screening Nc1c(-c2ccc(Cl)cc2)cnn1-c1ccccc1 returned Vif-APOBEC3F blk 1%, Vif-APOBEC3G blk 0%, PLK1 PBD inh 7%, VDR inh -7% and TSHR antag -5.
`CN1CCN(c2ccccc2NC(=O)c2ccc([N+](=O)[O-])o2)CC1` gave Vif-APOBEC3F blk -1%, Vif-APOBEC3G blk -11%, PLK1 PBD inh -27%, VDR inh 8% and TSHR antag -5.

Assay outcomes (PubChem BioAssay)
